Only a selection was taken, and hits are over-represented in it overall.
NOMO-1 viab – STK33 inhibitor candidate reducing NOMO-1 cell viability; NOMO-1 AML viability, CellTiter-Glo luminescence, 72 h; inhibition, % (no concentration beside the values); 37,000 compounds, 7.5% hits; AID 2330; in the data active means inhibition above about 80%; inconclusive means no clear call, values can overlap the other calls
PD-1 reversal – activators reversing PD-1 mediated T-cell inhibition; primary human CD4 T cells, PD-L1 beads, CellTiter-Glo 96 h; activation, % (concentration not given with the values); 29,000 tested, under 10 active; call rule not given here
STK33 kin inh – inhibitors of human STK33 kinase; Q9BYT3; ADP-Glo luminescence, MBP substrate; inhibition, % at 12.5 µM; 27,000 compounds, 0.44% hits; AID 2322; in the data active means inhibition above about 20%; inconclusive means no clear call, values can overlap the other calls
Target sequence (Q9BYT3 whole entry, looked up): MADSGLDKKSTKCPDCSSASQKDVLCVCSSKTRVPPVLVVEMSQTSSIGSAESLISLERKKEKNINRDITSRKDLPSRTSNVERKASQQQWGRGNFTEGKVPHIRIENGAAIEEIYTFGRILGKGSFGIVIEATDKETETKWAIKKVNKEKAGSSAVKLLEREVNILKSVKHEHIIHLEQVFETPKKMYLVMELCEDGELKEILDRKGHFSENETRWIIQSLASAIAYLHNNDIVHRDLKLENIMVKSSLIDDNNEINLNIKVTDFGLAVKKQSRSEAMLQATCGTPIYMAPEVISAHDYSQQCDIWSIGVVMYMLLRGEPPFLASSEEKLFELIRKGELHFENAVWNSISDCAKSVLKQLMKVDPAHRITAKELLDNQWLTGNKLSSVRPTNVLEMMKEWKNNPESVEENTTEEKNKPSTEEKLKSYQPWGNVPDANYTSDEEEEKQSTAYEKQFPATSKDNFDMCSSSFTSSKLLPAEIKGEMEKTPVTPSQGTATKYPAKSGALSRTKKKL
Of the large screens only hits and unclear results are named; the others gave an inactive call.

C=C(CO)C(=O)O[C@H]1C/C(C)=C\CC/C(CO)=C\[C@H]2OC(=O)C(=C)[C@H]12	NOMO-1 viab 122.5
NC1=C(C(=O)OCc2ccccc2)C2(C(=O)Nc3ccc(Br)cc32)C2=C(O1)C(=O)CCC2 (stereo unspecified)	none (no result: STK33 kin inh)
C[C@H]1CN([C@@H](C)CO)C(=O)CCCn2nncc2CO[C@@H]1CN(C)C(=O)Oc1ccc2ccccc2c1	none (no result: NOMO-1 viab, PD-1 reversal)
CC1(C)C(C(=O)Nc2nccs2)C1(C)C	none
CC1=CC(=O)C2=C(C)C[C@H](O)[C@@H]3[C@H](OC(=O)[C@@H]3C)[C@@H]12	none (no result: NOMO-1 viab, PD-1 reversal)
CC(C)N(C(=O)SCC(Cl)=C(Cl)Cl)C(C)C	none (no result: PD-1 reversal)
O=C(CC[N+](=O)[O-])OC[C@H]1O[C@@H](O)[C@H](OC(=O)CC[N+](=O)[O-])[C@@H](OC(=O)CC[N+](=O)[O-])[C@@H]1OC(=O)CC[N+](=O)[O-]	NOMO-1 viab 106.0 (no result: PD-1 reversal)
CC(=O)OC1CCC2(C)C(=CCC3C4CCC(=O)C4(C)CCC32)C1 (stereo unspecified)	none
Clc1cncc(N2CCNCC2)n1	none
C=CC(C)(C)[C@@]12C[C@H]3C(=O)N/C(=C\c4cnc[nH]4)C(=O)N3[C@@H]1Nc1ccccc12	none
C/C=C\C(=O)O[C@@H]1C[C@H]2O[C@@H]3C=C(C)C(=O)C[C@]3(C)[C@]1(C)[C@]21CO1	NOMO-1 viab 122.1
COC(C/C=C/C=C/CC/C=C\CC(C)/C=C\C(=C/C(=O)O)CC(=O)O)/C(C)=C\C=C(/C)C(=O)O (stereo unspecified)	none
C=C(CO)C(=O)O[C@H]1CC(=C)[C@@H]2C[C@H](O)C(=C)[C@@H]2[C@H]2OC(=O)C(=C)[C@@H]21	NOMO-1 viab 120.8
COc1ccc2c(c1OC)C(=O)O[C@H]2[C@@H]1c2cc3c(cc2CCN1C)OCO3	none (no result: PD-1 reversal)
COc1ccccc1OCCCn1cc(C(=O)C(C)(C)C)c2ccccc21	none
CCn1cnc2c(Nc3cccc(Cl)c3)nc(N[C@@H]3CCCC[C@@H]3N)nc21	NOMO-1 viab 99.7, STK33 kin inh 62.5
C[C@@H]1CN([C@@H](C)CO)C(=O)CCCn2cc(nn2)CO[C@@H]1CN(C)C(=O)Oc1ccc2ccccc2c1	none (no result: NOMO-1 viab, PD-1 reversal)
C=C1[C@@H](C)[C@H]2[C@H](Cc3ccccc3)NC(=O)[C@]23OC(=O)/C=C\[C@H](O)CCC[C@@H](C)C/C=C/[C@H]3[C@@H]1O	NOMO-1 viab 120.1
C=C(C)[C@@]12O[C@@H]1[C@@]1(C)C(=C[C@H]2O)CC[C@@H](O)[C@@H]1C	none
CN1Cc2c(ccc3c2OCO3)C2C(O)Cc3cc4c(cc3C21)OCO4 (stereo unspecified)	NOMO-1 viab 104.5 (no result: PD-1 reversal)
C[C@@H]1O[C@@H](O[C@@H]2C=C3CCC4C(CC[C@]5(C)[C@@H](c6ccc(=O)oc6)CC[C@]45O)[C@@]3(C)CC2)[C@H](O)[C@H](O)[C@H]1O (stereo partly specified)	NOMO-1 viab 119.7 (no result: PD-1 reversal)
CCC(C)(O)C(=O)O[C@H]1C(=O)O[C@@H]2C[C@H]3C(C)=CC(=O)[C@@H](O)[C@]3(C)[C@H]3[C@@]4(O)OC[C@]32[C@@H]1[C@@H](C)[C@H]4O (stereo partly specified)	NOMO-1 viab 124.1
COC(=O)C12CC3CC(C(C)O)C1N(CCc1c2[nH]c2cc(OC)ccc12)C3 (stereo unspecified)	none (no result: NOMO-1 viab, PD-1 reversal)
CC1=CC2OC3[C@H](O)C[C@@](C)([C@]34CO4)[C@@]2(CO)[C@H](O)C1=O (stereo partly specified)	NOMO-1 viab 123.5
Cc1cc(OC(=O)c2cccs2)c2c3c(c(=O)oc2c1)CCC3	none (no result: STK33 kin inh)
COc1ccc(CC2(CCc3ccncc3)C(=O)NC(=O)N(c3cccc(C)c3)C2=O)c(OC)c1 (stereo unspecified)	none (no result: PD-1 reversal)
C[C@@H]1C[C@@H]([C@H](O)CC2CC(=O)NC(=O)C2)C(=O)[C@@H](C)C1	NOMO-1 viab 113.9 (no result: PD-1 reversal)
CC(/C=C/[C@@]1(C)[C@H](C)CCC(=O)[C@@H]1C)=C\Cc1c(O)c(Cl)c(C)c(C=O)c1O	NOMO-1 viab 111.8
C[C@@H]1O[C@@H](O[C@@H]2C=C3CC[C@@H]4C(CC[C@]5(C)[C@@H](c6ccc(=O)oc6)CC[C@]45O)[C@@]3(C)CC2)[C@H](O)[C@H](O)[C@H]1O (stereo partly specified)	NOMO-1 viab 107.7
COc1ccc2c(c1)[C@]13CCCC[C@H]1[C@H](C2)N(C)CC3	none (no result: PD-1 reversal)
CN(CC(=O)Nc1ccc(Cl)cc1C(=O)c1ccccc1)S(=O)(=O)c1ccc(Cl)cc1	none
C=C1C([C@]2(C)C(CC(=O)OC)[C@@](C)(COC(C)=O)OC(=O)C[C@@H]2OC(C)=O)[C@@H](OC=O)[C@H](OC(=O)C(OC(C)=O)C(C)CC)[C@@]2(C)[C@H](c3ccoc3)CC(=O)C12O (stereo partly specified)	none (no result: PD-1 reversal)
COc1ccc(CC2C(=O)OCC2Cc2ccc3c(c2)OCO3)cc1OC (stereo unspecified)	none
NCC(=O)Nc1ccc(Br)cc1C(=O)c1ccccc1	none (no result: PD-1 reversal)
C/C1=C/[C@@H](C)C/C=C/[C@H]2[C@@H]3O[C@]3(C)[C@@H](C)[C@H]3[C@H](Cc4c[nH]c5ccccc45)NC(=O)[C@]32C(=O)/C=C\C(=O)[C@@H]1O	none (no result: NOMO-1 viab, PD-1 reversal)
O=c1c2ccccc2nc(CSc2ncnc3ccccc23)n1-c1ccccc1F	NOMO-1 viab inconclusive
CC12CCC3C(CC=C4CC(O)CCC43CO)C1CCC2OC(=O)c1ccccc1 (stereo unspecified)	none (no result: STK33 kin inh)
CC1=CC2/C=C(\C)CCC(O)C(O)/C=C/C(=O)C23C(=O)NC(CC(C)C)C3C1C (stereo unspecified)	NOMO-1 viab 121.3
Cc1ccc(N2C(=O)NC(=O)C(CCc3ccccn3)(Cc3cccs3)C2=O)cc1 (stereo unspecified)	none (no result: PD-1 reversal)
Cc1ccc(S(=O)(=O)N2CCCCC2)cc1C(=O)Oc1cccc2cccnc12	NOMO-1 viab 116.2 (no result: STK33 kin inh)
COc1ccccc1OCCCn1cc(C(=O)c2ccccc2)c2ccccc21	none (no result: PD-1 reversal)
COc1cc2c(c(OC)c1OC)-c1cc3c(cc1[C@H](OC(C)=O)[C@H]1COC(=O)[C@@H]1C2)OCO3	NOMO-1 viab 106.5
C[C@@H]1CC([C@H](O)CC2CC(=O)NC(=O)C2)C(=O)[C@@H](C)C1 (stereo partly specified)	NOMO-1 viab 140.7
CC(C)(CN)CNc1ccc([N+](=O)[O-])c2cccnc12	none (no result: PD-1 reversal)
COc1cc(CNCCc2c[nH]c3ccccc23)c([N+](=O)[O-])cc1OC	none (no result: PD-1 reversal)
CC[C@@]1(O)C(=O)OCc2c1cc1n(c2=O)Cc2cc3c(O)cccc3nc2-1	NOMO-1 viab 119.3 (no result: PD-1 reversal)
CN1CCN(CC(=O)Nc2ccc(Br)cc2C(=O)c2ccccc2)CC1	none
Cn1cnc(-n2oo2)c1C#N	none
C[CH2][Hg][S]c1ccccc1C(=O)O	NOMO-1 viab 110.8 (no result: PD-1 reversal)
Cc1ccc(OC(=O)N(C)C[C@H]2OCc3cnnn3CCCC(=O)N([C@H](C)CO)C[C@H]2C)cc1	none (no result: NOMO-1 viab, PD-1 reversal)
CC(C)(C)c1nc2ccccc2c(=O)n1-c1ccc(F)cc1F	none (no result: STK33 kin inh)
C/C=C(/C)C(=O)O[C@H]1C(C)=C2[C@H]([C@@H]1OC(=O)CCCCC)[C@@](C)(OC(C)=O)C[C@H](OC(=O)CCC)[C@@]1(O)[C@H]2OC(=O)[C@@]1(C)O	NOMO-1 viab 99.4
CNc1ccccc1C(=O)O	none (no result: PD-1 reversal)
CCC(=O)O[C@H]1CCC2C3CCC4=CC(=O)CC[C@]4(C)C3CC[C@@]21C (stereo partly specified)	none (no result: PD-1 reversal)

Screening results (PubChem BioAssay)
